Source: PubChem BioAssay (NCI)
This is part of a sample that, as a whole, favours compounds with a hit. Of some 83,000 tested, about 20% had one in any assay.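 A percent growth of 40 corresponds to 60% growth inhibition; 0 means no net growth; -100 means all cells died. Active threshold: below 10.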 The source made the active and inactive calls.

Legend:
Assay in all cases: NCI-60 one-dose screen, 48 h (100 = growth as untreated, 0 = no growth, -100 = all killed)
Conditions in all cases: 10 µM
[1] = test system: NCI-H23 lung
[2] = test system: NCI-H226 lung
[3] = test system: NCI-H322M lung
[4] = test system: HOP-62 NSCLC
[5] = test system: NCI-H460 lung
[6] = test system: HOP-92 NSCLC
[7] = test system: NCI-H522 lung
[8] = test system: A549/ATCC NSCLC
[9] = test system: 786-0 renal
[10] = test system: COLO 205 colon

Measured: growth

CC(=C(c1ccc(OCCN2CCCCC2)cc1)c1ccc(OCCN2CCCCC2)cc1)c1ccccc1
active: [6] 8.69% | [9] -35.8% | [10] -83.9%
inactive: [1] 47.2% | [2] 82.4% | [3] 60.9% | [4] 10.4% | [5] 41.6% | [7] 64.8% | [8] 33.3%

Cc1noc2c(Cc3ccccc3)nn(CC(=O)N/N=C/c3ccc(Cl)cc3)c(=O)c12
inactive: [1] 79.1% | [2] 14.5% | [3] 96.3% | [4] 34.9% | [5] 10.4% | [7] 83.9% | [8] 20.4% | [10] 51.8%
active: [6] 9.05% | [9] -23.9%

CCOC(=O)C1=C(N)N(c2ccccc2)C2=C(C(=O)CC(C)(C)C2)C1c1ccc(Cl)cc1 (stereo not given)
active: [10] -17.7%
inactive: [1] 48.9% | [2] 70.4% | [3] 64.9% | [4] 80.7% | [5] 13% | [6] 69.5% | [7] 38.4% | [8] 33.9% | [9] 67.3%

C=C(c1ccc(OC)c(N)c1)c1cc(C)nc2ccccc12
inactive: [1] 12.3% | [2] 22.8% | [3] 37.8% | [4] 30.9% | [6] 53.8% | [8] 19.9% | [9] 22.6%
active: [5] -4.48% | [7] -29.4% | [10] -79.8%

CCOC(=O)c1c(CSc2ccccc2)n(C)c2cc(CN(C)C)c(O)c(CN(C)C)c12
inactive: [1] 33.8% | [2] 46.6% | [3] 47.7% | [4] 72.2% | [5] 34.6% | [6] 32.5% | [7] 62.4% | [8] 49.6% | [9] 45.3%
active: [10] -37.8%

COc1ccc(/C(C)=N/N=C2C(=O)N(C)c3ccc(Br)cc32)cc1S(N)(=O)=O
inactive: [1] 64.1% | [2] 43.6% | [3] 80.8% | [4] 36.2% | [5] 74.8% | [6] 28.1% | [7] 45.5% | [8] 86.1% | [9] 71.4% | [10] 102%

COc1ccc(-c2cc(-c3cc(C(=O)c4ccccc4)n4ccc(C)cc34)nc(N)c2C#N)cc1
inactive: [1] 55% | [2] 36.4% | [3] 83.7% | [4] 29.7% | [5] 44.5% | [7] 71.5% | [8] 79.9% | [9] 13.5% | [10] 73%
active: [6] -7.39%

Nc1nnc(-c2c[nH]c3ncccc23)c(-c2c[nH]c3ccc(Br)cc23)n1
inactive: [1] 57.1% | [2] 63.6% | [3] 60.5% | [4] 49.4% | [5] 27.2% | [6] 54.8% | [7] 47.9% | [8] 58.9% | [9] 40% | [10] 66.9%

CCCCSc1nc(Nc2ccc(/C(C)=N/NC(N)=S)cc2)c(C#N)c(-c2ccc(OC)cc2)n1
active: [2] -6.28% | [6] -4.59% | [9] -71.5%
inactive: [1] 31.4% | [3] 74.8% | [4] 54.4% | [5] 46.5% | [7] 85.7% | [8] 47.4% | [10] 125%

COc1ccc(/C=C/C(=O)c2ccc(N3CCN(C)CC3)cc2)c(C(F)(F)F)c1
inactive: [1] 28.2% | [2] 46.4% | [3] 76.5% | [4] 79.6% | [5] 11.2% | [6] 46.8% | [7] 52.8% | [8] 48.4% | [9] 41.6%
active: [10] -64.6%

Nc1nc(-c2ccccc2)cs1
active: [7] -4.11%
inactive: [1] 42% | [2] 63.4% | [3] 99.4% | [4] 52% | [5] 73.2% | [6] 60.9% | [8] 55.7% | [9] 93.7% | [10] 108%

CCOC(=O)C1=C(N)N(c2ccccc2)C2=C(C(=O)CC(C)(C)C2)C1c1ccccc1OC (stereo not given)
inactive: [1] 98.3% | [2] 101% | [3] 94% | [4] 102% | [5] 115% | [6] 114% | [7] 95.3% | [8] 103% | [9] 97.7% | [10] 128%

COc1cc(Cn2c(C(F)(F)F)cc3c(Cl)ncnc32)ccn1
active: [1] -66.6% | [3] -73.3% | [5] 2.75%
inactive: [2] 72.2% | [4] 32.1% | [6] 49.1% | [7] 56% | [8] 92.6% | [9] 93.3% | [10] 79.9%

O=C(CSc1nnc(-c2c[nH]c3ccccc23)n1-c1ccccc1)c1ccc(Cl)cc1
inactive: [1] 40.8% | [2] 17.6% | [3] 58.7% | [4] 47.1% | [5] 60.1% | [6] 65% | [7] 67% | [8] 37.5% | [9] 44.9% | [10] 42.6%

COC1=C[C@@]23CCC(=O)N2CCc2cc4c(cc2[C@H]3[C@H]1OC(=O)C(C)(C)O)OCO4
inactive: [1] 95.6% | [2] 93.2% | [3] 101% | [4] 89.2% | [5] 115% | [6] 92% | [7] 95.6% | [8] 102% | [9] 95.7% | [10] 120%

CN1C(=O)N(C)C2SC(N/N=C/c3ccc(F)cc3)=NC21 (stereo not given)
inactive: [1] 63.5% | [2] 75.6% | [3] 97.4% | [4] 53.5% | [5] 32.6% | [6] 71.1% | [7] 14.7% | [8] 49.6% | [9] 50.2% | [10] 46.5%

O=C1Nc2cc(-c3ccc(NC(=O)c4cccc([N+](=O)[O-])c4)cc3)ccc2/C1=C/c1ccc[nH]1
inactive: [1] 71.6% | [2] 76.7% | [3] 102% | [4] 94.9% | [5] 103% | [6] 109% | [7] 84.3% | [8] 94.5% | [9] 103% | [10] 42.9%

NS(=O)(=O)c1ccc(N=Nc2c(O)n(CC(=O)Nc3ccccc3Br)c3ccccc23)cc1
inactive: [1] 40% | [2] 14.4% | [3] 50.3% | [4] 37.6% | [5] 26.4% | [6] 38.7% | [7] 32.6% | [8] 19.8% | [9] 20.1%
active: [10] 5.92%

C#Cc1ccc(S(=O)(=O)Nc2cccc(-c3csc(NC(C)=O)n3)c2)cc1
inactive: [1] 65.2% | [2] 71.8% | [3] 98.9% | [4] 84.6% | [5] 76.7% | [6] 42.5% | [7] 56.4% | [8] 62.8% | [9] 88.2% | [10] 88.3%

O=C(N/N=C/c1ccc(-c2cccc([N+](=O)[O-])c2)o1)c1[nH]c2ccc(Br)cc2c1-c1ccccc1
inactive: [1] 17.6% | [2] 16.2% | [3] 54% | [4] 38.7% | [6] 55.7%
active: [5] 9.61% | [7] -48.4% | [8] 0.801% | [9] 5.31% | [10] -65.4%

O=C1CCC(N2Cc3c(NCc4ccc(-c5ccccc5)cc4)cccc3C2=O)C(=O)N1 (stereo not given)
inactive: [1] 72.9% | [2] 55.1% | [3] 77.2% | [4] 74.4% | [5] 36.4% | [6] 24.3% | [7] 82.7% | [8] 71.6% | [9] 70.8% | [10] 82%

CN1CCN(c2ccc(Nc3nc(N4CCN(S(=O)(=O)c5ccc(F)cc5)CC4)c4sccc4n3)cc2)CC1
active: [1] -64.4% | [2] -74.7% | [3] -88% | [4] -49.6% | [5] -73% | [6] -66.3% | [7] -86.4% | [8] -48.9% | [9] -72.6% | [10] -79.9%

C=C(C)[C@@H]1CC[C@]2(C)[C@H](CC=C3[C@@H]4CC(C)(C)CC[C@]4(C(=O)N4CCOCC4)CC[C@]32C)[C@@]1(C)CCCN
active: [1] -82.2% | [2] -80.5% | [3] -98.9% | [4] -90.6% | [5] -77.5% | [6] -77.1% | [7] -91.6% | [8] -84.1% | [9] -79.3% | [10] -92.8%

COc1ccc(NC(=O)Nc2ccc(OCC(=O)N=Nc3c(O)[nH]c4ccc([N+](=O)[O-])cc34)cc2)cc1
active: [7] 0.434%
inactive: [1] 59.5% | [2] 62.7% | [3] 91.2% | [4] 40.7% | [5] 74% | [6] 53.5% | [8] 99% | [9] 73.1% | [10] 112%

Cc1cc(C(F)(F)F)ccc1C(=O)Nc1sc2c(c1C#N)CCC(=O)C2
active: [1] -28.3% | [2] -13% | [4] 1.05% | [5] 4.71% | [6] -64.4% | [7] -62.9% | [10] -94.4%
inactive: [3] 29.8% | [8] 30% | [9] 12.7%

O=C(Nc1nc2ccc([N+](=O)[O-])cc2s1)Nc1cc(Cl)ccc1I
active: [1] -53.2% | [2] -50.9% | [3] -9.64% | [4] -44% | [5] -2.31% | [6] -32.5% | [7] -52.8% | [8] -9.31% | [9] -49.4% | [10] -98.1%
